The record followed here is ChEMBL document CHEMBL4303097 (2020).

The full ranking holds about 1,500 compounds; the median of “Inhibition index” is about 0.17, and the highest 2% start at about 1.3. Many of the other results were omitted from the sample, so the highest values are more common in it than they were.

The subject of this experiment is SARS-CoV-2. Kind of experiment: Inhibition of cell viability relative to arbidol control (inhibition index > 1 indicates higher activity) measured by fluorescence (OD590nm) in Vero E6 cells infected with SARS-CoV-2 (strain BavPat1) at MOI 0.002 after 72hrs. The class given is functional, Chlorocebus sabaeus, Vero C1008.
`CCN1CCN(C(=O)N[C@@H](C(=O)N[C@@H]2C(=O)N3C(C(=O)O)=C(CSc4nnnn4C)CS[C@H]23)c2ccc(O)cc2)C(=O)C1=O.O.O` [CEFOPERAZONE DIHYDRATE]: the Inhibition index is 0.2339.

`CC(C)NCC(O)c1cc(O)cc(O)c1.CC(C)NCC(O)c1cc(O)cc(O)c1.O=S(=O)(O)O` (stereo not given) [METAPROTERENOL SULFATE] showed an Inhibition index of 0.06285.

`C[C@H]1O[C@@H](O[C@H]2[C@@H](O)C[C@H](O[C@H]3[C@@H](O)C[C@H](O[C@H]4CC[C@@]5(C)[C@H](CC[C@@H]6[C@@H]5C[C@@H](O)[C@]5(C)[C@@H](C7=CC(=O)OC7)CC[C@]65O)C4)O[C@@H]3C)O[C@@H]2C)C[C@H](O)[C@@H]1O` [DIGOXIN] yielded an Inhibition index of 0.2267.

Regarding `CC(CCc1ccccc1)NCC(O)c1ccc(O)c(C(N)=O)c1.Cl` (stereo not given) [LABETALOL HYDROCHLORIDE], the Inhibition index came to 0.3584.

Regarding `Cc1cc(C2CCCCC2)n(O)c(=O)c1.NCCO` [CICLOPIROX OLAMINE], the Inhibition index was 0.2225.

`C[C@]12CCC(=O)C=C1CC[C@@H]1[C@@H]2C(=O)C[C@]2(C)C(=O)CC[C@@H]12` [ADRENOTERONE]: the Inhibition index was determined as 0.3653.

Consider `C#CCN(C)[C@H](C)Cc1ccccc1.Cl` [SELEGILINE HYDROCHLORIDE], for which the Inhibition index came to 0.2358.

The molecule `CCOC(=O)[C@H](CCc1ccccc1)N[C@@H](C)C(=O)N1[C@H](C(=O)O)C[C@H]2CCCC[C@@H]21` [TRANDOLAPRIL] yielded an Inhibition index of 0.1383.

For `COCCc1ccc(OCC(O)CNC(C)C)cc1.COCCc1ccc(OCC(O)CNC(C)C)cc1.O=C(O)C(O)C(O)C(=O)O` (stereo not given) [METOPROLOL TARTRATE], the Inhibition index was 0.03331.

As for `Cl.O=C1CC2(CCCC2)CC(=O)N1CCCCN1CCN(c2ncccn2)CC1` [BUSPIRONE HYDROCHLORIDE], the Inhibition index stood at 1.176.

As to `CC(C)n1c(/C=C/[C@H](O)C[C@H](O)CC(=O)[O-])c(-c2ccc(F)cc2)c2ccccc21.[Na+]`, the Inhibition index worked out at -0.06663.

`C[C@]12CC[C@H]3[C@@H](CCC4=CC(=O)CC[C@@]43C)[C@@H]1CC[C@@H]2C(=O)CO` [DESOXYCORTICOSTERONE]: the Inhibition index is 0.868.

`Br.COc1ccc2c3c1O[C@H]1C[C@@H](O)C=C[C@@]31CCN(C)C2` [GALANTAMINE HYDROBROMIDE]: the Inhibition index was 0.03283.

`C=C[C@H]1CN2CC[C@H]1C[C@@H]2[C@@H](O)c1ccnc2ccc(OC)cc12.Cl.O`: the Inhibition index was 1.411.

As for `COc1ccc(CC2c3cc(OC)c(OC)cc3CC[N+]2(C)CCC(=O)OCCCCCOC(=O)CC[N+]2(C)CCc3cc(OC)c(OC)cc3C2Cc2ccc(OC)c(OC)c2)cc1OC.O=S(=O)([O-])c1ccccc1.O=S(=O)([O-])c1ccccc1` (stereo not given) [ATRACURIUM BESYLATE], the Inhibition index is listed as 0.8693.

`CC(=O)N[C@@H](CC(=O)O)C(=O)N[C@@H](CCC(=O)O)C(=O)O` [ISOSPAGLUMIC ACID] had an Inhibition index of 0.8884.

For the molecule `CN(C)CCOC(=O)C(c1ccccc1)C1(O)CCCC1.Cl` (stereo not given) [CYCLOPENTOLATE HYDROCHLORIDE], the Inhibition index came out at 1.136.

With `Clc1ccc(CCC(Cn2ccnc2)Sc2c(Cl)cccc2Cl)cc1.O=[N+]([O-])O` (stereo not given) [BUTOCONAZOLE NITRATE], the Inhibition index was determined as -0.1062.

In the case of `Cl.Cl.Fc1ccc(C(OCCN2CCN(CCCc3ccccc3)CC2)c2ccc(F)cc2)cc1`, the Inhibition index was found to be -0.1375.

In the case of `O=C1O[C@H]([C@@H](O)CO)C(O)=C1O` [ASCORBIC ACID], the Inhibition index came out at 0.2513.

Molecule `CC[C@H]1OC(=O)[C@H](C)[C@@H](O[C@H]2C[C@@](C)(OC)[C@@H](O)[C@H](C)O2)[C@H](C)[C@@H](O[C@@H]2O[C@H](C)C[C@H](N(C)C)[C@H]2O)[C@](C)(OC)C[C@@H](C)C(=O)[C@H](C)[C@@H](O)[C@]1(C)O` [CLARITHROMYCIN] gave an Inhibition index of 0.8598.

In turn, `CC(C)(O/N=C(\C(=O)N[C@@H]1C(=O)N2C(C(=O)[O-])=C(C[n+]3ccccc3)CS[C@H]12)c1csc(N)n1)C(=O)O.O.O.O.O.O` came in with an Inhibition index of 0.06868.

On to `CCCCc1cc2ccccc2c(OCCN(C)C)n1.Cl` [DIMETHISOQUIN HYDROCHLORIDE], for which the Inhibition index came to -0.1351.

In the case of `CCN(CC)CC(=O)Nc1c(C)cccc1C.Cl`, the Inhibition index worked out at -0.01364.

In the case of `CCN(CC)CCCC(C)Nc1c2ccc(Cl)cc2nc2ccc(OC)cc12.Cl.Cl.O.O` (stereo not given) [QUINACRINE HYDROCHLORIDE], the Inhibition index is -0.1724.

`CC(=O)[C@H]1CC[C@H]2[C@@H]3CC=C4C[C@@H](O)CC[C@]4(C)[C@H]3CC[C@]12C` [PREGNENOLONE] registered an Inhibition index of 1.659.

`CC(=O)OCC(=O)[C@@]12OC(C)(C)O[C@@H]1C[C@H]1[C@@H]3C[C@H](F)C4=CC(=O)C=C[C@]4(C)[C@@]3(F)[C@@H](O)C[C@@]12C` [FLUOCINONIDE]: the Inhibition index worked out at 0.2896.

Turning to `CCOc1ccc2nc(S(N)(=O)=O)sc2c1` [ETHOXZOLAMIDE], the Inhibition index came out at 2.099.

For the molecule `CC1(C)O[C@@H]2C[C@H]3[C@@H]4CCC5=CC(=O)C=C[C@]5(C)[C@H]4[C@@H](O)C[C@]3(C)[C@]2(C(=O)CO)O1` [DESONIDE], the Inhibition index stood at 1.58.

As to `CC[C@H](C)[C@H](NC(=O)[C@H](Cc1ccc(O)cc1)NC(=O)[C@@H](NC(=O)[C@H](CCCNC(=N)N)NC(=O)[C@@H](N)CC(=O)O)C(C)C)C(=O)N[C@@H](Cc1c[nH]cn1)C(=O)N1CCC[C@H]1C(=O)N[C@@H](Cc1ccccc1)C(=O)O.O=C(O)C(F)(F)F`, the Inhibition index was 0.4608.

On to `C[C@]12Cc3c[nH]nc3C[C@@H]1CC[C@@H]1[C@@H]2CC[C@@]2(C)[C@H]1CC[C@]2(C)O` [STANOZOLOL], for which the Inhibition index is listed as 0.4173.

With `C[C@]12CCC3=C4CCC(=O)C=C4CC[C@H]3[C@@H]1CC[C@@]2(O)CC#N` [DIENOGEST], the Inhibition index was 0.1822.

In the case of `CC(=O)O.O=C(NCC1CCCCN1)c1cc(OCC(F)(F)F)ccc1OCC(F)(F)F` (stereo not given) [FLECAINIDE ACETATE], the Inhibition index turned out to be 0.049.

On to `CC(=O)[N-]S(=O)(=O)c1ccc(N)cc1.O.[Na+]` [SULFACETAMIDE SODIUM], for which the Inhibition index is given as 0.002362.

With `C=C1/C(=C\C=C2/CCC[C@]3(C)[C@@H]([C@H](C)CCCC(C)C)CC[C@@H]23)C[C@@H](O)C[C@@H]1O` [ALFACALCIDOL], the Inhibition index was -0.1396.

Consider `CN1CCc2cccc3c2[C@H]1Cc1ccc(O)c(O)c1-3.CN1CCc2cccc3c2[C@H]1Cc1ccc(O)c(O)c1-3.Cl.Cl.O` [APOMORPHINE HYDROCHLORIDE], for which the Inhibition index is 0.4481.

With `O=C1Nc2ccc(Cl)cc2[C@@](C#CC2CC2)(C(F)(F)F)O1` [EFAVIRENZ], the Inhibition index was found to be -0.107.

For the molecule `COC(c1ccccc1)(c1ccccc1)C(Oc1nc(C)cc(C)n1)C(=O)O` (stereo not given), the Inhibition index is listed as 1.459.

The molecule `CNC(=C[N+](=O)[O-])NCCSCc1ccc(CN(C)C)o1.Cl` [RANITIDINE HYDROCHLORIDE] came in with an Inhibition index of 0.09309.

Turning to `CCOC(=O)C1=C[C@@H](OC(CC)CC)[C@H](NC(C)=O)[C@@H](N)C1.O=P(O)(O)O` [OSELTAMIVIR PHOSPHATE], the Inhibition index turned out to be -0.01747.

`Nc1nc(/C(=C/CC(=O)O)C(=O)N[C@@H]2C(=O)N3C(C(=O)O)=CCS[C@H]23)cs1` [CEFTIBUTEN] displayed an Inhibition index of 0.07268.

In turn, `CCOc1nc2cccc(C(=O)O)c2n1Cc1ccc(-c2ccccc2-c2nnn[nH]2)cc1` displayed an Inhibition index of 1.166.

Molecule `C#C[C@]1(O)CC[C@H]2[C@@H]3[C@H](C)CC4=C(CCC(=O)C4)[C@H]3CC[C@@]21C` [TIBOLONE] had an Inhibition index of 0.3794.

`Cl.Nc1nc2ccc(OC(F)(F)F)cc2s1` returned an Inhibition index of 0.04491.

In turn, `C#C[C@]1(O)CC[C@H]2[C@@H]3CCC4=CC(=O)CC[C@]4(C)[C@H]3CC[C@@]21C` [ETHISTERONE] returned an Inhibition index of 0.1353.

As to `Cl.Nc1c2c(nc3ccccc13)CCCC2` [TACRINE HYDROCHLORIDE], the Inhibition index amounted to 1.442.

As for `C[C@H](O)[C@H](O)[C@H]1CNc2[nH]c(N)nc(=O)c2N1.Cl.Cl` [SAPROPTERIN DIHYDROCHLORIDE], the Inhibition index was 0.4022.

`Cl.OC(c1cc(C(F)(F)F)nc2c(C(F)(F)F)cccc12)C1CCCCN1` (stereo not given) [MEFLOQUINE HYDROCHLORIDE] gave an Inhibition index of -0.1263.

The molecule `CN(C)CCC=C1c2ccccc2C=Cc2ccccc21.Cl` [CYCLOBENZAPRINE HYDROCHLORIDE] showed an Inhibition index of 0.6333.

The molecule `Cl.O=C(OCC(O)CO)c1ccccc1Nc1ccnc2cc(Cl)ccc12` (stereo not given) had an Inhibition index of 0.07624.

As to `CC(C)=C/C(C)=N/Nc1nncc2ccccc12` [BUDRALAZINE], the Inhibition index is reported as 1.549.

The molecule `CN(C)C(=N)NC(=N)N.Cl` [METFORMIN HYDROCHLORIDE] yielded an Inhibition index of 0.00269.

The molecule `C[C@@H](O)[C@H]1C(=O)N2C(C(=O)O)=C(SCCNC=N)C[C@H]12` [IMIPENEM ANHYDROUS] displayed an Inhibition index of 0.0698.

For the molecule `CCN(CC)CCOC(=O)C(c1ccccc1)c1ccccc1.Cl` [ADIPHENINE HYDROCHLORIDE], the Inhibition index was 0.1368.

For `Clc1cc(Cl)c(OCC#CI)cc1Cl` [HALOPROGIN], the Inhibition index is given as -0.09794.

`C[C@]12CCC(=O)C=C1CC[C@@H]1[C@@H]2[C@@H](O)C[C@@]2(C)[C@H]1CC[C@]2(O)C(=O)CO` [HYDROCORTISONE] showed an Inhibition index of 0.1194.

`CC(C(=O)O)c1ccc(N2CC=CC2)c(Cl)c1` (stereo not given) [PIRPROFEN]: the Inhibition index amounted to 0.2333.

`CN(C)CCC(c1ccc(Br)cc1)c1ccccn1.O=C(O)/C=C\C(=O)O` (stereo not given) [BROMPHENIRAMINE MALEATE] registered an Inhibition index of 0.3833.

For the molecule `CC(O)C(=O)O.CCOc1ccc2nc3cc(N)ccc3c(N)c2c1`, the Inhibition index is reported as 0.4974.

On to `C[C@]12CC[C@@H]3c4ccc(O)cc4CC[C@H]3[C@@H]1C[C@@H](O)[C@@H]2O` [ESTRIOL], for which the Inhibition index is 0.6126.
